# An excerpt weighted towards active compounds, which were near 8% of everything screened.
# SW480 rereplic: inducers of DNA re-replication in SW480 colon cancer cells | AID 624297 | hit rate 1.8% among 340,000 | Potency, µM (top dose mostly 46.1 µM), without a hit: top-dose re-replication activation, hits mostly activators | SW480 DNA re-replication, Hoechst DNA content imaging, 48 h; note: % of control where 0% means no effect; nearly all actives have a fitted effect of over 55% in size
#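 Readout is total intensity of Hoechst-stained nuclei, excited at 405 nm and collected at 500-530 nm. Compound treatment lasted 48 hr at 37 C in 5% CO2 before staining.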
# HT1080 IDH1KD tx: kills HT-1080 cells with IDH1 knockdown | hit rate 2% among 360,000 | HT-1080 IDH1 knockdown viability, ATP luminescence, 48 h | Potency, µM (top dose mostly 46.1 µM), for inactives: at the highest dose activity, negative = toxicity, usual class: cytotoxic;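 note: 0% = DMSO wells and -100% = cell-free medium wells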
#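 Assay cells: HT-1080 with IDH1 knockdown, 750 per well, RPMI/5% FBS. Exposure: 48 h at 37 °C following 2 h pre-incubation. Read: CellTiter-Glo luminescence; fitted concentration-response, curve class assigned.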
# MCF10A rerep: induces DNA re-replication in MCF 10a normal breast cells; hit rate 2.9% among 350,000; MCF 10A DNA re-replication, Hoechst nuclear intensity, 48 h; Potency, µM (top dose mostly 46.1 µM), inactives show at the highest dose activity, positive = re-replication, usual class: activators; note: % of control where 0% means no effect; nearly all actives have a fitted effect of over 50% in size
# HT1080NT lethal: kills 2HG-producing HT-1080-NT fibrosarcoma cells; Potency, µM (highest dose often 46.1 µM), inactives show at the top dose activity, negative = less viability, most hits filed as cytotoxic; HT-1080-NT fibrosarcoma viability, CellTiter-Glo ATP luminescence, 48 h; hit rate 1.6% among 360,000;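 note: NT is the 2HG producing partner of a matched IDH1 knockdown line; 0% = DMSO-treated cells and -100% = media-only wells without cells; nearly all actives have a fitted effect of over 55% in size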
#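 Fibrosarcoma NT cells, 750 per well in 5% FBS RPMI, were exposed to compound for 48 hours. Viability: CellTiter-Glo luminescence.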
# KB-3-1 tox: kills parental KB-3-1 adenocarcinoma cells; hit rate 1.4% among 400,000; KB-3-1 viability, CellTiter-Glo ATP luminescence, 72 h; Potency, µM (highest dose often 46.1 µM), most hits filed as cytotoxic; note: % is set by controls: 0 for no effect and ±100 for the full control effect; nearly all actives have a fitted effect of over 60% in size
#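 Parental KB-3-1 adenocarcinoma cells in phenol-red-free DMEM with 10% FBS were pin-treated with compounds at several concentrations, incubated 72 h at 37 °C, and viability read by CellTiter-Glo luminescence; concentration-effect curves were fitted after normalization.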
# KB-V1 MDR tox: KB-V1 MDR subline cytotoxicity; KB-V1 MDR cells viability, CellTiter-Glo, 72 h; AID 1347076; Potency, µM (titrated, usually from 46.1 µM), usual class: cytotoxic; hit rate 3.4% among 400,000; note: % is set by controls: 0 for no effect and ±100 for the full control effect; nearly all actives have a fitted effect of over 60% in size
#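 Cells of the MDR subline KB-V1 are plated, dosed with compound at multiple concentrations, and incubated 72 h at 37 degrees C; CellTiter-Glo is then added and luminescence read after 10 min.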
# An asterisk follows results filed as active; i = inactive; ? = inconclusive; nt = no result shown; [ ] = another dose, or the depositor's remark. Calls come from the whole dose curve; as a rule, active = well fitted curve in the direction sought with a large enough effect; inconclusive = small, poorly fitted or top-dose-only effect, or another doubt; inactive = no such curve, though single readings can be large; an effect the other way counts as inactive or inconclusive. Potency is the fitted concentration of half-maximal effect.
SMILES,SW480 rereplic,HT1080 IDH1KD tx,MCF10A rerep,HT1080NT lethal,KB-3-1 tox,KB-V1 MDR tox
O=C(Nc1nc(-c2cccs2)cs1)c1ccc(Cl)cc1,0%,?,?,?,?,21µM*
O=C(NC(=S)Nc1cccc(Cl)c1N1CCCCC1)c1ccco1,18µM*,?,?,11µM*,i,i
N#Cc1cc2c(nc1SCC(=O)Nc1sc3c(c1C#N)CCC3)CCCCC2,18µM*,-4%,0.82µM*,10%,i,i
Cc1oc2c(C)c3oc(=O)c(CCC(=O)NCCCCCC(=O)O)c(C)c3cc2c1C,-10%,8%,-4%,-1%,i,i
C#C[C@]1(O)CC[C@H]2[C@@H]3CCC4=CC(=O)CC[C@@H]4[C@H]3CC[C@@]21C,-45%,-12%,-24%,0%,?,2.3µM*
O=C1CC(c2ccc3c(c2)OCCO3)Oc2ccc([N+](=O)[O-])cc21 (stereo unspecified),-4%,0%,16µM*,?,?,?
Cc1c(C(=O)NCc2cccc(C(F)(F)F)c2)sc(=O)n1Cc1ccc(S(=O)(=O)N(C)C)cc1,nt,-27%,nt,-7%,?,?
COCCNc1nc(NCc2ccc(C(C)C)cc2)c2sccc2n1,nt,18µM*,nt,13µM*,i,i
COc1ccc(-c2noc(-c3cccs3)n2)cc1OC,-17%,-3%,-19%,-5%,?,?
CC(=O)c1c(C)[nH]c(C(=O)Nc2cccc3ccccc23)c1C,-10%,-3%,13%,-7%,i,i
CCc1ccccc1NNC(=O)c1sccc1Cl,nt,-14%,nt,6%,nt,nt
N#Cc1c(-c2ccc3c(c2)OCO3)cc[nH]c1=O,-18%,-1%,17%,8%,?,?
CCn1cc(C(=O)NCC(C)C)c(=O)c2cc(F)c(N3CCN(C(=O)c4ccco4)CC3)cc21,-2%,0%,?,-15%,i,16µM*
CCN(CC(=O)Nc1c(F)cccc1F)C(=O)c1cccc(S(=O)(=O)N2CCCc3ccccc32)c1,-14%,-12%,8%,-5%,?,i
Cc1onc(-c2c(F)cccc2Cl)c1C(=O)Nc1cc(S(=O)(=O)N2CCCCC2)ccc1O,9%,-14%,?,?,?,23µM*
COc1ccc2[nH]c(=O)c(CN(Cc3cccs3)Cc3nnnn3C(C)(C)C)cc2c1,-1%,?,11%,-13%,i,?
O=C(N/N=C/c1ccc(O)c(O)c1O)/C(=C/c1ccc([N+](=O)[O-])cc1)NC(=O)c1ccccc1,20%,15µM*,0%,?,i,i
Cc1ccc(OCC(=O)Nc2ccc3c(c2)OCCO3)cc1C,9%,-5%,25%,0%,?,i
COc1ccc(C(=O)NCc2ccccc2)cc1S(=O)(=O)N1CCCc2ccccc21,0%[9.22 µM],-19%,?,-6%,i,i
CCOc1ccccc1CNCc1ccc(C(=O)O)cc1,-11%,6%,-10%,10%,i,i
COC(=O)c1cc(=O)c2c(ccc3oc(=O)ccc32)[nH]1,nt,1%,nt,14%,i,i
O=C(CCS(=O)(=O)c1cccc2nonc12)N1CCN(c2ccc(F)cc2)CC1,-3%,2%,30%,13%,i,23µM*
O=C(OCC(=O)C12CC3CC(CC(C3)C1)C2)c1ccc(O)cc1O,?,18µM*,?,13µM*,i,i
Cc1ccc(C)c(S(=O)(=O)NNC(=O)Nc2ccccc2Cl)c1,16%,-5%,0%,3%,i,i
Cc1cc(C)c2oc(-c3ccc(NC(=O)c4cc(Br)ccc4Cl)cc3)nc2c1,nt,nt,nt,nt,i,i
SMILES,SW480 rereplic,HT1080 IDH1KD tx,MCF10A rerep,HT1080NT lethal,KB-3-1 tox,KB-V1 MDR tox
CCN(CC)C(=O)CNC(=O)c1nn(-c2ccc(OC)c(Cl)c2)c(=O)c2ccccc12,-4%,-3%,0%,-12%,i,i
Cc1ccc(S(=O)(=O)c2c(C)cc(C)nc2Cl)cc1,-5%,-1%,1%,0%,i,13µM*
CCN1C(=O)CCN(C2CCCC2)c2nc(Nc3ccc(C(=O)NC4CCN(C)CC4)cc3OC)ncc21,18%[9.22 µM],21µM*,10µM*,?,9.2µM*,i
Cc1nc(N)nc(N)c1-c1ccc([N+](=O)[O-])cc1,14%,10µM*,17%,-2%,i,i
COc1ccc(/C=C/C(=O)c2ccncc2)c2ccccc12,?,?,12µM*,?,i,i
COc1ccc(/C=C/C(=O)c2ccc(OC)cc2OC)cc1,21µM*,-29%,24µM*,-26%,?,?
CC(C)c1nnc(NC(=O)c2nc(S(=O)(=O)Cc3ccccc3)ncc2Cl)s1,?,6.5µM*,?,7.3µM*,?,?
Cc1nnc2n(-c3ccccc3)c(=O)c3c4c(sc3n12)CC(C)CC4 (stereo unspecified),-2%,-2%,4%,4%,i,8.2µM*
Cc1ccc(C(=O)NCCCNC(=O)COc2ccccc2Cl)cn1,-6%,9%,-7%,14%,i,i
Cc1ccccc1NC(=O)CN1CCC(C(=O)c2ccc3c(c2)OCCO3)CC1,29%,-3%,3%,-7%,i,?
N#Cc1nc(-c2ccco2)oc1N1CCOCC1,-11%,10%,-6%,7%,i,i
Cc1ccc(N(C)S(=O)(=O)c2ccc3[nH]c4c(c3c2)CCCC4)cc1,nt,nt,nt,nt,i,18µM*
COc1ccc(N2CCN(C(=O)COC(=O)c3ccccc3OCc3ccc(F)cc3)CC2)cc1,-4%,-3%,?,1%,i,i
COc1ccc(CN2C(=O)C(C)Nc3ncnc(N4CCOCC4)c32)cc1 (stereo unspecified),?,15µM*,?,?,?,18µM*
C=CCc1ccc(OCC(O)CN2CCN(Cc3ccc(Cl)cc3)CC2)c(OC)c1 (stereo unspecified),?,21µM*,?,21µM*,23µM*,?
O=S(=O)(c1ccc(F)cc1)c1nc(-c2ccccc2F)oc1N1CCCCC1,10%,-12%,16%,-7%,i,3.7µM*
COc1cc(Cl)ccc1OCc1cc(C(=O)N2C[C@]3(C)C[C@H]2CC(C)(C)C3)no1,7%,-27%,21µM*,0%,nt,nt
FC(F)(F)c1cccc(-n2c(Cn3nnc4ccccc43)n[nH]c2=S)c1,2.6µM*,-2%,-1%,13%,i,i
CCc1cc(C(=O)NCC(c2cccs2)N2CCOCC2)sc1C (stereo unspecified),-4%,-8%,8%,-7%,i,?
